Measured values reported in paper PMC8159961, “Exploring protein hotspots by optimized fragment pharmacophores” (Nature Communications, 2021).
A number with no mark means an inactive call. No rule for the calls is given here.

Key:
Assay in all cases: primary screen, binary call; higher = more effect of the substance
Factor Xa = Factor Xa (bovine, UniProt P00743); design: screenings were carried out in duplicate in one independent experiment; conditions: 200 µM
Description: Protease inhibitory assays were performed in transparent microtiter plates in a final volume of 200 µL with the use of chromogenic substrates. The reaction rates in the absence and in the presence of the inhibitor were measured; screenings were carried out in duplicate in one independent experiment and Ki values were determined in triplicate in two independent experiments.

5-HT6 receptor = 5-HT6 receptor (human, UniProt P50406); design: hit call from the mean of at least two separate experiments; conditions: 10 µM
5-HT7b receptor = 5-HT7b receptor (human, UniProt P34969); design: hit call from the mean of at least two separate experiments; conditions: 10 µM
Chain of 5-HT7b receptor (P34969 whole entry, looked up): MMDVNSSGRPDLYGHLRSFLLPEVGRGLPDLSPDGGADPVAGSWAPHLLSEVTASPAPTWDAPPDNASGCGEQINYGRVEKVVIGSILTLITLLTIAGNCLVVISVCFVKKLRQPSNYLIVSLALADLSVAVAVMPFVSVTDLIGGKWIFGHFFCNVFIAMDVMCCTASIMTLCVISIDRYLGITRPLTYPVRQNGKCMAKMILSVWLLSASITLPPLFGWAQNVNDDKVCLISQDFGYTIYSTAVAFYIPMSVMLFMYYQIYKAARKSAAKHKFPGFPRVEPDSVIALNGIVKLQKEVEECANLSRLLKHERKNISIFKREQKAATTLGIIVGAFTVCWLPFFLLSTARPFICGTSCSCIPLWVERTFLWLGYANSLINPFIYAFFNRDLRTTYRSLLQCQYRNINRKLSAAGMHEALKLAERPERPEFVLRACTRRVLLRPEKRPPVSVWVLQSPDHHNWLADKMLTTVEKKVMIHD

Chain of Factor Xa (P00743 41-180 limits assumed): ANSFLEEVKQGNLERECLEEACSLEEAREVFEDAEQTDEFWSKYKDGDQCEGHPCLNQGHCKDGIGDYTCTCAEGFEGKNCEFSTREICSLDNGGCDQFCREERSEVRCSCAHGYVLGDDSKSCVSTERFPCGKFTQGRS
Chain of Factor Xa (P00743 234-492 limits assumed): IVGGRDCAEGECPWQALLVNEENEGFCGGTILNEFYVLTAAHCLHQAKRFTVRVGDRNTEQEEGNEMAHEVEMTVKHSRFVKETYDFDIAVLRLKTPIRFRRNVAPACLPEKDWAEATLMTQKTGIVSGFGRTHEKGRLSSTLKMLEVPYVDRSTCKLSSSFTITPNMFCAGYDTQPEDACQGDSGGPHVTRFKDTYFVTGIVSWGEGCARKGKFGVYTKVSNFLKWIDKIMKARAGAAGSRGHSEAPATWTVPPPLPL
Chain of 5-HT6 receptor (P50406 whole entry, looked up): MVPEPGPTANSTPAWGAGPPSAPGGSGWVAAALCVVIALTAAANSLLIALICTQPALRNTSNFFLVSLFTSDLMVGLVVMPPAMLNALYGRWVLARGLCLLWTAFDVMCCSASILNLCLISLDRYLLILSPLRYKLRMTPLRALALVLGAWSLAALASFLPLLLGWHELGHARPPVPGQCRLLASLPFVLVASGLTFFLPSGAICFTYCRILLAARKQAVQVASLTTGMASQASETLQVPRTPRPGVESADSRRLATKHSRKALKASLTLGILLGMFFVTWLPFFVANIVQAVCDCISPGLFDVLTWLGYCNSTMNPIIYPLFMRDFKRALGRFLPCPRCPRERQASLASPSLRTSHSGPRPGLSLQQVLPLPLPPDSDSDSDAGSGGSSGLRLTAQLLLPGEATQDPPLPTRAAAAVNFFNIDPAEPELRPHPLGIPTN

N#Cc1ccc2ncsc2c1
Factor Xa (Factor Xa): 0 | 5-HT6 (5-HT6 receptor): 0 | 5-HT7 (5-HT7b receptor): 0

CCN(CC)c1cccc(C)c1
Factor Xa (Factor Xa): 0 | 5-HT6 (5-HT6 receptor): 0 | 5-HT7 (5-HT7b receptor): 0

O=C(c1ccccc1F)N1CCNCC1
Factor Xa (Factor Xa): 1 (active) | 5-HT6 (5-HT6 receptor): 0 | 5-HT7 (5-HT7b receptor): 0

CS(=O)(=O)Nc1ccc(C(=O)O)cc1
Factor Xa (Factor Xa): 0 | 5-HT6 (5-HT6 receptor): 0 | 5-HT7 (5-HT7b receptor): 0

CS(=O)(=O)c1ccc(OC(F)(F)F)cc1
Factor Xa (Factor Xa): 0 | 5-HT6 (5-HT6 receptor): 0 | 5-HT7 (5-HT7b receptor): 0

c1ccc2oc(C3CCCNC3)nc2c1 (stereo not drawn)
Factor Xa (Factor Xa): 0 | 5-HT6 (5-HT6 receptor): 0 | 5-HT7 (5-HT7b receptor): 0

NC(=O)N1CCC(C(=O)O)CC1
Factor Xa (Factor Xa): 0 | 5-HT6 (5-HT6 receptor): 0 | 5-HT7 (5-HT7b receptor): 0

Oc1nnc(-c2ccccc2)o1
Factor Xa (Factor Xa): 0 | 5-HT6 (5-HT6 receptor): 0 | 5-HT7 (5-HT7b receptor): 0

Nc1ccc(-c2ccccc2)cc1C(=O)O
Factor Xa (Factor Xa): 0 | 5-HT6 (5-HT6 receptor): 0 | 5-HT7 (5-HT7b receptor): 0

NC(c1ccccc1)c1ccccc1
Factor Xa (Factor Xa): 0 | 5-HT6 (5-HT6 receptor): 0 | 5-HT7 (5-HT7b receptor): 0

CN1CC(=O)NC1=O
Factor Xa (Factor Xa): 0 | 5-HT6 (5-HT6 receptor): 0 | 5-HT7 (5-HT7b receptor): 0

c1cnc2c(c1)NCCC2
Factor Xa (Factor Xa): 0 | 5-HT6 (5-HT6 receptor): 0 | 5-HT7 (5-HT7b receptor): 0

CC(=O)c1ccc2c(c1)CNCC2
Factor Xa (Factor Xa): 0 | 5-HT6 (5-HT6 receptor): 0 | 5-HT7 (5-HT7b receptor): 0

c1ccc2c(N3CCNCC3)ccnc2c1
Factor Xa (Factor Xa): 0 | 5-HT6 (5-HT6 receptor): 1 (active) | 5-HT7 (5-HT7b receptor): 0

CC(=O)c1ccc2c(c1)CCCN2
Factor Xa (Factor Xa): 0 | 5-HT6 (5-HT6 receptor): 0 | 5-HT7 (5-HT7b receptor): 0

COc1ccc(C2=CCNCC2)cc1
Factor Xa (Factor Xa): 0 | 5-HT6 (5-HT6 receptor): 0 | 5-HT7 (5-HT7b receptor): 0
